Bioassay records deposited in PubChem BioAssay by National Center for Advancing Translational Sciences (NCATS).
NPSR antag = antagonists of human neuropeptide S receptor cAMP signaling. AID 1461. Potency, µM (top dose mostly 38.3 µM), for the others: at the top dose activity change, negative = inhibition, actives largely listed as inhibitors. Q6W5P4. CHO-NPSR cells, cAMP TR-FRET, antagonist mode. 220,000 tested, 1% active; note: nearly all actives have a fitted effect of over 50% in size
TrxR1 substrate = is turned over as a substrate by rat TrxR1; O89049; purified TrxR1 substrate turnover, NADPH consumption readout; Potency, µM (titrated, usually from 114 µM), for inactives: at the top dose activity change, negative = substrate turnover; 390,000 tested, 0.01% active; note: nearly all actives have a fitted effect of over 50% in size
Target sequence (O89049 whole entry, looked up): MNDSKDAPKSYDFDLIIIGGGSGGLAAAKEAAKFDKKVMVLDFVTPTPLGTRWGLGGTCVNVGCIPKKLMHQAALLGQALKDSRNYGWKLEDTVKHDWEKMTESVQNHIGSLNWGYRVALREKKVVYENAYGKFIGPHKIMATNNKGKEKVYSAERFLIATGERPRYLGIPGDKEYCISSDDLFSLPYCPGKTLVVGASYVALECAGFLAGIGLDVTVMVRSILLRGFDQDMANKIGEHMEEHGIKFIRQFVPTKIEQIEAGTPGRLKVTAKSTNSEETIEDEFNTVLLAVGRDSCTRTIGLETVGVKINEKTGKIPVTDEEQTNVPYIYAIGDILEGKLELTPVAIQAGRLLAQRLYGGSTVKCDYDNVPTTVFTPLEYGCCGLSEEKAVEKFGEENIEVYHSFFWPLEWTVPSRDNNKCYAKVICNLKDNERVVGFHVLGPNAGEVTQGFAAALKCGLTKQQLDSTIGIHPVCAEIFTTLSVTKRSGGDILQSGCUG
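Rat TrxR1, dispensed at 90 nM, was prereduced with 400 uM NADPH (final) for 5 min at ~22 deg C, then incubated with compound 15 min before 400 uM selenite. A first-read NADPH fluorescence drop versus no-compound background flagged substrates.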
GALK inh = galactokinase (human) inhibition | 270,000 tested, 0.007% active | AID 1868 | Purified GALK, Kinase-Glo residual ATP luminescence | Potency, µM (doses to about 57.5 µM), for the others: at the top dose activity change, negative = inhibition, usual class: inhibitors
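Human GALK (5 nM) with 35 uM ATP and 100 uM galactose in 20 mM HEPES pH 8.0, 5 mM MgCl2, 60 mM NaCl, 1 mM DTT, 0.01% BSA. After 1 h at room temperature, leftover ATP was read by Kinase-Glo Plus luminescence.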
TrxR1 inh = rat TrxR1 inhibition; 390,000 tested, 1% active; Potency, µM (highest dose often 114 µM), for the others: at the highest dose activity change, negative = inhibition, most hits filed as inhibitors; recombinant rTrxR1, NADPH fluorescence consumption, selenite substrate; AID 588453; note: nearly all actives have a fitted effect of over 65% in size
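Rat TrxR1 (90 nM in the dispensed reagent) was pre-reduced with 400 uM NADPH for 5 min at room temperature, then incubated with compound for 15 min. After 400 uM selenite was added, NADPH fluorescence (Ex 340/Em 450 nm) was followed for 8 min.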
Active calls of the source: *; ? = inconclusive; . = no result given; ! = a repeat was not active; [ ] = another dose, or the depositor's remark. Shown are actives, neighbours in structure and some others; about 1.2% of the full set was active somewhere. Calls come from the whole dose curve; as a rule, active = well fitted curve in the direction sought with a large enough effect; inconclusive = small, poorly fitted or top-dose-only effect, or another doubt; inactive = no such curve, though single readings can be large; an effect the other way counts as inactive or inconclusive. % is set by controls: 0 for no effect and ±100 for the full control effect; potency is the fitted concentration of half-maximal effect.

SMILES	NPSR antag	TrxR1 substrate	GALK inh	TrxR1 inh
COc1ccc(S(=O)(=O)n2nc(OC(C)=O)cc2N)cc1	-17.5%	-0.1%	3.4%	17.8µM*
O=c1[nH]c(Sc2ccc([N+](=O)[O-])cc2[N+](=O)[O-])nc2ccccc12	.	-4.9%	.	3.16µM*
CS(=O)(=O)N1CCc2cc(C(=O)Nc3cccc(F)c3)ccc21	.	-6.3%	.	9.5%
COc1cccc(C(c2c(O)cc(C)n(Cc3ccco3)c2=O)N2CCC(C)CC2)c1 (stereo unspecified)	.	1.4%[57.1 µM]	.	-12.9%[57.1 µM]
COc1ccccc1C(=O)NC(=S)Nc1cccc2cc(O)ccc12	.	-5.4%	.	?
COc1ccc(OC)c(S(=O)(=O)N2CC=C(c3c(C)n(CC(=O)N4CCCC4)c4ccccc34)CC2)c1	.	-1.6%	.	-11.7%
CC(C)Cc1ccc(S(=O)(=O)N2CCOCC2)cc1	-13.6%[46.1 µM]	2.3%[57.1 µM]	-1.3%	25.5%[57.1 µM]
CCc1cccc(NC(=O)CSc2ncc3c(n2)-c2ccc(Cl)cc2N(Cc2ccccc2)S3(=O)=O)c1	.	-3.0%[57.1 µM]	.	-1.8%[57.1 µM]
CC(=O)OCC(NC(=O)C(COCc1ccccc1)NC(=O)OC(C)(C)C)C1OC(n2cc(C)c(=O)[nH]c2=O)C(OC(C)=O)C1OC(C)=O (stereo unspecified)	.	0.7%	.	-4.2%
C=CCc1cccc(CNc2nc3ccccc3n2CCC)c1O	10µM*	-2.4%	1.1%	3.7%[57.1 µM]
CCc1ccc(CNC(=O)Cn2nc(-c3ccc(Cl)cc3)ccc2=O)cc1	.	4.3%[57.1 µM]	.	18.4%[57.1 µM]
Cn1c(=S)[nH]c2cc(C(=O)N3CCN(C(=O)c4ccccc4)CC3)ccc2c1=O	.	2.0%	.	-15.0%
Cc1c2ccccc2cc[n+]1CCCS(=O)(=O)[O-]	7.4%	12.7%	1.2%	5.1%
O=C(NCCc1ccccc1Cl)c1sc2ncccc2c1-n1cccc1	.	0.3%[57.1 µM]	.	9.3%[57.1 µM]
CCOc1ccc(NC(=O)c2nc(S(=O)(=O)Cc3ccccc3)ncc2Cl)cc1	.	-3.1%	.	2.24µM*
Cc1cccc(C(=O)NC(=S)Nc2ccc(N3CCOCC3)cc2)c1	4.6%	-7.9%	-3.7%	31.6µM*
CC(C)(C)n1ncc2c(=O)n(Cc3cccc(F)c3)cnc21	.	-2.5%	.	7.9%
CC(=O)OC1(C(C)=O)CCC2C3CC(C(F)(F)F)C4=CC(=O)CCC4(C)C3CCC21C (stereo unspecified)	.	0.4%	.	15.8µM*
COc1ccc(OC)c(NC(=O)CSc2ccc(-c3cccs3)nn2)c1	.	-6.0%	.	4.9%
CCCN(CCC)c1ccc(/C=C/c2sc3ccccc3[n+]2CCCCI)cc1	.	-5.7%[0.0914 µM]	.	?
Cc1cc(C)nc(SCC(=O)NC(=O)c2ccccc2O)n1	.	-3.7%[57.1 µM]	.	12.6µM*
Cn1cnnc1SCC(=O)c1cc2ccccc2oc1=O	-2.7%[46.1 µM]	6.9%	0.4%	7.08µM*
CN(C)c1ccc(CN(C(=O)/C=C/c2ccco2)C2CCS(=O)(=O)C2)cc1 (stereo unspecified)	-6.7%	-8.4%[57.1 µM]	4.0%	-12.8%[57.1 µM]
COc1ccc(NC(=O)CSc2ccc(-c3ccco3)nn2)cc1OC	.	-1.8%	-2.8%	35.5µM*
Cc1ccc(NC(=O)CN(C)Cc2c(O)ccc3ccccc23)cc1	.	9.4%	-2.2%	14.1µM*
SMILES	NPSR antag	TrxR1 substrate	GALK inh	TrxR1 inh
CN(C)c1ccc(/C=C/c2nc3ccccc3s2)c(Cl)c1	.	-7.9%	.	0.1%
Cc1ccc(-c2cc(-c3ccccc3[N+](=O)[O-])[nH]n2)c(O)c1	-7.6%[46.1 µM]	-0.6%	1.9%	31.8%
COc1ccc(C2c3c(oc4ccccc4c3=O)C(=O)N2CCCN2CCOCC2)cc1 (stereo unspecified)	.	3.2%	.	35.5µM*
CCOC(=O)c1c[nH]c(=S)n(-c2ccccc2)c1=O	.	-3.3%[57.1 µM]	.	-6.1%[57.1 µM]
CCOc1ccc(C(=O)NC2C(=O)N3C(C(=O)O)=C(COC(C)=O)CSC23)cc1OCC (stereo unspecified)	.	-5.5%	.	56.2µM*
FC(F)(F)c1ccc(C2Nc3cccc4cccc(c34)N2)cc1	-31.6%	-6.0%	15.4%	28.2µM*
COc1cccc(N2CCN(c3ncnc4c3cnn4-c3ccc(C)cc3C)CC2)c1	10µM*	18.4%	2.3%	38.7%
O=C(CCNc1ccc(Cl)cc1)c1cccs1	-7.8%	-4.7%	-2.4%	?
Cc1cc(N2CCCC2)nc2ccc(NC(=S)NC(C)C)cc12	-23.7%	33.4%	2.2%	7.94µM*
C#CCN(C1CCCC1)S(=O)(=O)C=C	.	2.1%	.	?
COc1ccccc1N1C(=O)C2CC(C)=C(C)CC2C1=O (stereo unspecified)	15.0%[46.1 µM]	5.8%	3.9%	29.9%
O=C(CSc1nnnn1C1CC1)N1CCN(c2ccccc2F)CC1	.	-3.4%	.	-2.2%
COc1cc2c(cc1OC)C(C)N(C(=O)c1cccs1)CC2 (stereo unspecified)	-3.0%	-5.9%	2.9%	5.2%[57.1 µM]
CCc1nnc(NC(=O)CSc2nc(-c3ccc(F)cc3)cc(-c3ccccc3)c2C#N)s1	7.94µM*	10.6%	0.8%	24.7%
Cc1ccccc1-c1nc(CS(=O)CC(=O)NC(C)CCc2ccccc2)c(C)o1 (stereo unspecified)	.	8.5%	0.3%	2.24µM*
O=C(c1ccccc1)n1c(=O)c(F)cn(COCCBr)c1=O	.	9.4%	6.7%	44.7µM*
CCc1cc(SC#N)cc(CC)c1NC(=O)CCl	-23.9%	-10.2%	.	25.1µM*
Cc1ccc(C(c2cc(Cl)c3cccnc3c2O)N2CCN(C)CC2)cc1 (stereo unspecified)	.	6.3%	15.1%	4.47µM*
O=C(NC1CCCC1)c1ccc2nc(-c3ccco3)c(-c3ccco3)nc2c1	-11.2%[46.1 µM]	8.8%[57.1 µM]	-3.3%	3.16µM*
CN1Cc2c(N3CCOCC3)nc3sc(C(=O)c4ccccc4)c(N)c3c2CC1(C)C	12.6µM*	-0.1%[57.1 µM]	-2.4%	17.5%
CC(=O)Nc1cccc(C(=O)/C=C/c2ccco2)c1	-11.3%[46.1 µM]	-13.4%	-0.4%	?
CC1(C)CC(=O)C2=C(C1)OC(N)=C(C#N)[C@@H]2c1ccccc1[N+](=O)[O-]	2.5%	12.4%	5.3%	20µM*
O=C(CCCc1ccccc1)NCCc1ccccc1	.	-3.7%	6.3%	16.3%
CCCCN(CCCC)c1ccc(Cn2ccc3ccccc32)cc1	.	7.1%	.	-0.5%
CCN1C(=O)C=CC1=O	?	-2.8%[57.1 µM]	.	10.6µM*!
SMILES	NPSR antag	TrxR1 substrate	GALK inh	TrxR1 inh
CCOc1ccc2[nH]c(=O)c(CN(Cc3nnnn3Cc3ccco3)C3CCCCC3)cc2c1	-15.2%[46.1 µM]	4.0%	-4.6%	?
COC(=O)c1ccc([C@H]2Nc3ccc(S(=O)(=O)Nc4ccc(C)cc4)cc3[C@H]3C=CC[C@H]32)cc1	.	3.3%	.	50.1µM*
Cc1cccc(NC(=O)CSc2nnc(-c3ccco3)c(-c3ccco3)n2)c1	21.9%	-4.9%	-1.2%	8.91µM*
Cc1cccc(NC(=O)CSc2nc(N)cc(N)n2)c1	-2.7%[46.1 µM]	7.0%	-0.5%	8.3%
O=C1[C@H](Cc2ccccc2)NC/C=C\C[C@H](c2ccco2)N1Cc1ccccc1	.	-3.5%	.	-30.3%
O=C(O)C[C@@H]1C(=O)O[C@@H]2C(COC(=O)c3cc(O)c(O)c(O)c3)O[C@@H](OC(=O)c3cc(O)c(O)c(O)c3)[C@@H](OC(=O)c3cc(O)c(O)c4c3[C@H]1[C@H](O)C(=O)O4)[C@H]2OC(=O)c1cc(O)c(O)c(O)c1 (stereo partly specified)	-20.2%	.	14.1µM*	.
COc1ccc(NC(=S)Nc2cccc([N+](=O)[O-])c2)cc1	-8.9%[46.1 µM]	-5.7%	1.7%	17.8µM*
